Data as given in PubChem BioAssay AID1159580 (chemical genetic matrix, 2015).
Where “and” joins values, the source holds several entries; their conditions need not be identical. Identical values can stand only once. Screen size: about 5,500 compounds; about 2,000 (36%) were called active. About 18% were inconclusive and are not listed. No stated cut-off is given here; in the data, active means normalized growth mostly below about 0.91 (no sharp cut-off); inconclusive means no clear call, values can overlap the other calls; inactive means mostly above about 0.92. The list shows a part of the results.

Experiment: chemical genetic growth profiling, strain panel (AID 1159580);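 further: tested at 20 µM; growth read once vehicle control cultures reached saturation at 30 °C; 1 = growth at the plate median or of vehicle wells; lower values mean less growth of the strain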
Conditions: growth OD

Measured: normalized growth

NCCS
inactive: S. cerevisiae deletion strains, locus YJR075W, strain HOC1, active compounds read low 1.01 | S. cerevisiae deletion strains, locus YKL009W, strain mrt4, active compounds read low 0.998 | S. cerevisiae deletion strains, locus YKL068W, active compounds read low 1 | S. cerevisiae deletion strains, locus YKL085W, strain MDH1 (second series), active compounds read low 1.01 | S. cerevisiae deletion strains, locus YKL085W, strain MDH1, active compounds read low 1.01 | S. cerevisiae deletion strains, locus YKL160W, strain elf1, active compounds read low 0.986 | S. cerevisiae deletion strains, locus YKL190W, strain CNB1, active compounds read low 1.01 | S. cerevisiae deletion strains, locus YKR001C, strain vps1, active compounds read low 1.01 | S. cerevisiae deletion strains, locus YKR026C, strain gcn3, active compounds read low 0.947 | S. cerevisiae deletion strains, locus YKR091W, strain srl3, active compounds read low 0.991 | S. cerevisiae deletion strains, locus YLL001W, strain dnm1, active compounds read low 1 | S. cerevisiae deletion strains, locus YLL026W, active compounds read low 0.996 | S. cerevisiae deletion strains, locus YLL041C, strain sdh2, active compounds read low 0.998 | S. cerevisiae deletion strains, locus YLR027C, strain aat2, active compounds read low 0.984 | S. cerevisiae deletion strains, locus YLR039C, strain RIC1, active compounds read low 1.05 | S. cerevisiae deletion strains, locus YLR058C, strain SHM2, active compounds read low 1.02 | S. cerevisiae deletion strains, locus YLR102C, strain apc9, active compounds read low 1.01 | S. cerevisiae deletion strains, locus YLR113W, strain HOG1, active compounds read low 0.996 | S. cerevisiae deletion strains, locus YLR221C, strain rsa3, active compounds read low 0.992 | S. cerevisiae deletion strains, locus YLR258W, strain gsy2, active compounds read low 0.998 | S. cerevisiae deletion strains, locus YLR262C, strain YPT6 (second series), active compounds read low 0.953 | S. cerevisiae deletion strains, locus YLR262C, strain YPT6, active compounds read low 1.03 | S. cerevisiae deletion strains, locus YLR268W, strain sec22, active compounds read low 1.01 | S. cerevisiae deletion strains, locus YLR320W, strain mms22, active compounds read low 0.985 | S. cerevisiae deletion strains, locus YLR330W, strain CHS5, active compounds read low 1.01 | S. cerevisiae deletion strains, locus YLR342W, strain FKS1 (second series), active compounds read low 1.04 | S. cerevisiae deletion strains, locus YLR342W, strain FKS1, active compounds read low 0.969 | S. cerevisiae deletion strains, locus YLR357W, strain rsc2, active compounds read low 0.962 | S. cerevisiae deletion strains, locus YLR370C, strain arc18, active compounds read low 0.989 | S. cerevisiae deletion strains, locus YLR371W, strain rom2, active compounds read low 1.02 | S. cerevisiae deletion strains, locus YLR384C, strain iki3, active compounds read low 0.999 | S. cerevisiae deletion strains, locus YLR418C, strain cdc73, active compounds read low 1.03 | S. cerevisiae deletion strains, locus YML016C, strain PPZ1, active compounds read low 1.02 | S. cerevisiae deletion strains, locus YML032C, strain rad52, active compounds read low 1.02 | S. cerevisiae deletion strains, locus YML120C, strain ndi1, active compounds read low 0.988 | S. cerevisiae deletion strains, locus YML124C, strain tub3, active compounds read low 1.02 | S. cerevisiae deletion strains, locus YMR058W, strain fet3, active compounds read low 0.985 | S. cerevisiae deletion strains, locus YMR078C, strain ctf18, active compounds read low 1.01 | S. cerevisiae deletion strains, locus YMR125W, strain sto1, active compounds read low 0.968 | S. cerevisiae deletion strains, locus YMR129W, active compounds read low 1.01 | S. cerevisiae deletion strains, locus YMR205C, strain PFK2, active compounds read low 0.983 | S. cerevisiae deletion strains, locus YMR223W, strain ubp8, active compounds read low 1.01 | S. cerevisiae deletion strains, locus YMR231W, strain pep5, active compounds read low 0.999 | S. cerevisiae deletion strains, locus YMR263W, strain SAP30, active compounds read low 1.01 and 0.99 | S. cerevisiae deletion strains, locus YMR307W, strain GAS1, active compounds read low 1.02 | S. cerevisiae deletion strains, locus YNL067W, strain RPL9B, active compounds read low 1.01 | S. cerevisiae deletion strains, locus YNL071W, strain lat1, active compounds read low 0.956 | S. cerevisiae deletion strains, locus YNL128W, strain TEP1, active compounds read low 1.01 | S. cerevisiae deletion strains, locus YNL153C, strain GIM3, active compounds read low 1.01 | S. cerevisiae deletion strains, locus YNL175C, strain NOP13, active compounds read low 1 | S. cerevisiae deletion strains, locus YNL183C, strain NPR1, active compounds read low 0.981 | S. cerevisiae deletion strains, locus YNL197C, strain WHI3, active compounds read low 1.01 | S. cerevisiae deletion strains, locus YNL209W, strain ssb2, active compounds read low 0.989 | S. cerevisiae deletion strains, locus YNL224C, strain SQS1, active compounds read low 1 | S. cerevisiae deletion strains, locus YNL233W, strain BNI4, active compounds read low 1.02 | S. cerevisiae deletion strains, locus YNL248C, strain rpa49, active compounds read low 0.983 | S. cerevisiae deletion strains, locus YNL250W, strain rad50, active compounds read low 1.02 | S. cerevisiae deletion strains, locus YNL271C, strain bni1, active compounds read low 1.01 | S. cerevisiae deletion strains, locus YNL298W, strain CLA4, active compounds read low 1.03 | S. cerevisiae deletion strains, locus YNL307C, strain MCK1, active compounds read low 1.02 | S. cerevisiae deletion strains, locus YNL322C, strain KRE1 (second series), active compounds read low 0.979 | S. cerevisiae deletion strains, locus YNL322C, strain KRE1, active compounds read low 1.01 and 1.02 | S. cerevisiae deletion strains, locus YNR049C, strain mso1, active compounds read low 0.972 | S. cerevisiae deletion strains, locus YNR052C, strain pop2, active compounds read low 1.01 | S. cerevisiae deletion strains, locus YOL006C, strain TOP1, active compounds read low 1.04 | S. cerevisiae deletion strains, locus YOL012C, strain htz1 1.32 | S. cerevisiae deletion strains, locus YOL147C, strain pex11, active compounds read low 1.02 | S. cerevisiae deletion strains, locus YOR001W, strain rrp6, active compounds read low 0.992 | S. cerevisiae deletion strains, locus YOR061W, strain CKA2, active compounds read low 1.02 | S. cerevisiae deletion strains, locus YOR069W, strain VPS5, active compounds read low 1.01 | S. cerevisiae deletion strains, locus YOR070C, strain gyp1, active compounds read low 0.982 | S. cerevisiae deletion strains, locus YOR080W, strain dia2, active compounds read low 0.984 | S. cerevisiae deletion strains, locus YOR083W, strain WHI5 (second series), active compounds read low 1.02 | S. cerevisiae deletion strains, locus YOR083W, strain WHI5, active compounds read low 0.983 | S. cerevisiae deletion strains, locus YOR106W, strain vam3, active compounds read low 0.969 | S. cerevisiae deletion strains, locus YOR136W, strain idh2, active compounds read low 1.02 | S. cerevisiae deletion strains, locus YOR144C, strain elg1, active compounds read low 1.02 | S. cerevisiae deletion strains, locus YOR184W, strain ser1, active compounds read low 0.999 | S. cerevisiae deletion strains, locus YOR231W, strain MKK1, active compounds read low 1.02 | S. cerevisiae deletion strains, locus YOR265W, strain rbl2, active compounds read low 0.997 | S. cerevisiae deletion strains, locus YOR270C, strain vph1, active compounds read low 0.995 | S. cerevisiae deletion strains, locus YOR290C, strain snf2, active compounds read low 0.982 | S. cerevisiae deletion strains, locus YOR316C, strain cot1, active compounds read low 1.02 | S. cerevisiae deletion strains, locus YPL051W, strain arl3, active compounds read low 1 | S. cerevisiae deletion strains, locus YPL055C, strain LGE1, active compounds read low 1.01 | S. cerevisiae deletion strains, locus YPL078C, strain atp4, active compounds read low 0.988 | S. cerevisiae deletion strains, locus YPL106C, strain sse1, active compounds read low 0.957 | S. cerevisiae deletion strains, locus YPL240C, strain hsp82, active compounds read low 0.992 | S. cerevisiae deletion strains, locus YPL241C, strain CIN2, active compounds read low 1.01 and 1 | S. cerevisiae deletion strains, locus YPL256C, strain CLN2, active compounds read low 1.08 | S. cerevisiae deletion strains, locus YPR119W, strain clb2, active compounds read low 1.01 | S. cerevisiae deletion strains, locus YPR141C, strain kar3, active compounds read low 1.03 | S. cerevisiae deletion strains, locus YPR163C, strain tif3, active compounds read low 1.02 | S. cerevisiae deletion strains, locus YPR167C, strain met16, active compounds read low 1.01 | S. cerevisiae deletion strains, strain wtn01, active compounds read low 1.09 | S. cerevisiae strains, strain wild type, active compounds read low 1
